Reference: PubChem BioAssay AID1276 (Columbia University Molecular Screening Center, 2008)
Out of some 190,000 compounds screened, about 2,000 (1.1%) were called active. The entries come from a sample that favours actives as a whole. Unmarked numbers belong to inactive results.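 Rule for the calls: active = activation above a set limit, based on mean plus 3 SD of controls (cut at about 140% in these data); inconclusive = one replicate above the limit, the other below; inactive = the rest.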

Assay: APP 5'UTR reporter signal increase – luciferase, SH-SY5Y cells, primary screen (AID 1276)
Settings: SH-SY5Y APP 5'UTR luciferase reporter, luminescence; at 2 µM; active compounds read high; zero percent = DMSO vehicle wells

First: CCC(=O)N(Cc1cc2ccccc2[nH]c1=O)c1ccc(OC)cc1
Second: COc1ccc(C(=S)Nc2ccccc2)cc1
The activation of the first is lower: -4.49% for the first, 68.3% for the second.

First: C/C(=N/NC(=O)CCc1ccccc1)c1ccco1
Second: O=C(NNc1ncnc2c1cnn2-c1ccccc1)c1ccco1
The activation of the first is higher: 10.2% for the first, 6% for the second.

Going from `CCOc1ccc2nc(SC(CC)C(=O)Nc3cc(C)on3)sc2c1` (stereo unspecified) to `CCOc1ccc2nc(Nc3nc4ccc(NC(C)=O)cc4s3)sc2c1`, the activation falls from 1.9% to -5.77%.

Going from `Cc1cc(CNCc2c(C(=O)N(C)Cc3ccccc3)nc3ccccn23)nn1C` to `OCC1(Cc2ccccc2)CCN(Cc2cc3ccccc3o2)CC1`, the activation falls from 7.64% to -8.13%.

First: C/C(=N/NC(=S)Nc1ccccc1)c1ccc2c(c1)OCO2
Second: COc1ccc(C(=O)NC2CCN(C(=S)Nc3ccccc3)CC2)cc1
The activation of the first is higher: 11.9% for the first, -16.7% for the second.

First: CCOC(=O)CN/C=C(\C#N)c1ccc(F)cc1
Second: COc1c(C=O)c(CCN(C)C(=O)c2ccc(F)cc2)cc2c1OCO2
The activation of the first is higher: 29.2% for the first, 0.6% for the second.

Compared with `O=C(Nc1ccc2c(c1)OCCO2)c1ccc(Cl)c(S(=O)(=O)N2CCCCC2)c1`, `O=C(Nc1cccc(Cl)c1N1CCOCC1)c1ccc2c(c1)OCCO2` is lower in activation: 30.1% for the first, 12.9% for the second.

First: COc1c(Cl)cc(C(=O)Nc2ccc(Cl)cn2)cc1Cl
Second: COc1cccc(/C(C)=N/Nc2ncc(Cl)cc2Cl)c1
The activation of the first is higher: 34.7% for the first, 24.9% for the second.

Going from `O=C(Nc1cccc(S(=O)(=O)Nc2ccc(Cl)cc2)c1)c1ccc2c(c1)OCCO2` to `CCN(CC)CCNC(=O)c1ccc(NS(=O)(=O)c2ccc3c(c2)OCCO3)cc1`, the activation rises from -20.6% to 12.6%.

Compared with `CN1CCN(CCC(=O)N/N=C/C=C2\N(C)c3ccccc3C2(C)C)CC1`, `COC(c1ccccc1)c1nnc(CCC(=O)N2CCN(CCOc3ccccc3)CC2)o1` (stereo unspecified) is lower in activation: 8.29% for the first, -7.19% for the second.

Compared with `Cc1cccc(-n2ncc3c(N4CCc5ccccc54)ncnc32)c1`, `COc1ccc(-n2ncc3c(N4CCCc5ccccc54)ncnc32)cc1` is higher in activation: 25.5% for the first, 48.9% for the second.

Compared with `CCN(CC)C(=O)CSc1ncnc2c1cnn2-c1ccccc1`, `CCN(CC)c1ccc2c(Nc3ccccc3)c(C=O)c(=O)oc2c1` is lower in activation: 15.2% for the first, -11.3% for the second.

Compared with `O=C(COc1ccc(S(=O)(=O)N2CCCCC2)cc1)NCc1ccccn1`, `O=C(c1cccc(S(=O)(=O)N2CCCC2)c1)N(Cc1ccco1)C1CCS(=O)(=O)C1` (stereo unspecified) is higher in activation: 2.08% for the first, 11.1% for the second.

Compared with `CSCC[C@H](NC(=O)NC1CCCC1)C(=O)O`, `O=C(Nc1cccn(Cc2ccccc2Cl)c1=O)NC1CCCCC1` is higher in activation: -20.9% for the first, 19.9% for the second.

Going from `CCN1CCC2(CCN(Cc3cn[nH]c3-c3ccc(OC)c(F)c3)C2)C1` (stereo unspecified) to `COc1ccccc1N1CCN(c2ccc([N+](=O)[O-])nc2)CC1`, the activation rises from -14.3% to 0.38%.

Compared with `O=C(NNS(=O)(=O)c1ccc(F)cc1)c1cnccn1`, `O=C(Nc1nc(-c2ccc(-c3ccccc3)cc2)cs1)c1cnccn1` is higher in activation: 3.72% for the first, 11% for the second.

Going from `C/C(=N\Nc1ncc(Cl)cc1Cl)c1ccc(S(=O)(=O)NCc2ccco2)cc1` to `Cc1ccc(S(=O)(=O)/N=C(/Nc2ccc3[nH]c(=O)[nH]c3c2)c2ccccc2)cc1`, the activation falls from 100% to -13.5%.

Going from `OCCNc1nc2ccccc2[nH]1` to `CCCCSc1nc2ccccc2[nH]1`, the activation rises from 16.1% to 27.4%.

Compared with `C/C(=N\Nc1nc(Nc2ccccc2)nc(N2CCOCC2)n1)c1cccs1`, `c1ccc(Nc2nc(N3CCOCC3)c3ccccc3n2)cc1` is higher in activation: -7.91% for the first, 7.27% for the second.

Going from `O=S(=O)(NCC1CCCO1)c1cnc(Cl)c(Cl)c1` (stereo unspecified) to `Cc1cc([N+](=O)[O-])ccc1NC1CCCC1`, the activation falls from 1.68% to -0.84%.

Going from `CC(=O)c1ccc(S(=O)(=O)Nc2ccc(C(=O)NCC(c3ccccc3)N(C)C)cc2)cc1` (stereo unspecified) to `CCN(CC)CCOC(=O)c1ccc(NC(=O)CNC(=O)c2ccccc2)cc1`, the activation rises from -1.54% to 18.8%.

Going from `O=C(N/N=C/c1ccc(Cl)cc1)c1nc2ccc([N+](=O)[O-])cc2c(=O)[nH]1` to `Cc1ccc(-c2cn3cc([N+](=O)[O-])ccc3n2)cc1`, the activation rises from 5.49% to 120%.

Going from `COc1cccc(-n2c(=S)[nH]c3c(oc4ccccc43)c2=O)c1` to `Cc1ccc(N=Cc2c(O)n(-c3nccs3)c(=O)c3ccccc23)c(C)c1`, the activation falls from 23% to 11.8%.

First: Cc1cccc(-n2c(C)cc(/C=N/NC(N)=S)c2C)c1
Second: Cc1cccc(C(=O)N2CCCN(C(=O)c3cccc(C)c3)CC2)c1
The activation of the first is lower: -0.81% for the first, 2.21% for the second.

First: CCCCc1nnc(NC(=O)CSc2nc(N)cc(=O)[nH]2)s1
Second: NC(=O)C1CCN(Cc2nc3c(Br)cc(Br)cc3c(=O)[nH]2)CC1
The activation of the first is lower: -0.9% for the first, 4.38% for the second.

Going from `O=c1[nH]c2ccccc2s1` to `C=CCSc1nc2ccccc2[nH]1`, the activation rises from -19.6% to 15.8%.

Compared with `COc1cc([N+](=O)[O-])ccc1NC(=S)N1CCN(c2ccccn2)CC1`, `O=C(Nc1ccc(N2CCN(C(=O)C3CC3)CC2)cc1)c1cccs1` is higher in activation: -4.93% for the first, -0.31% for the second.

Compared with `COc1nc(N(C)C)nc(N2CC(=O)N(CCNS(=O)(=O)c3ccc(C)cc3)C2=N)n1`, `CCOc1ccc(Nc2nc(Cl)nc(N3CCN(c4ccc(OC)cc4)CC3)n2)cc1` is lower in activation: -1.55% for the first, -9.55% for the second.

Going from `CC(=O)n1cc([C@@H]2C=C(C(=O)N3CCN(Cc4ccc5c(c4)OCO5)CC3)O[C@H](OCc3ccc(CO)cc3)C2)c2ccccc21` to `Cc1[nH]c2c(C(=O)N3CCCC(CCC(=O)NCc4ccccc4F)C3)cccc2c1C` (stereo unspecified), the activation rises from -22.2% to 17.2%.

Compared with `COc1cccc(/C=C/c2ccc3ccccc3n2)c1OC(C)=O`, `NC(=O)COC(=O)/C=C/c1ccc2ccccc2n1` is lower in activation: 131% for the first, 2.32% for the second.

Going from `CCOc1ccc(CN2CCN(Cc3ccon3)CC2CCO)cc1` (stereo unspecified) to `COc1ccc(C(=O)/C=C/Nc2ccccn2)cc1`, the activation rises from 7.1% to 134%.

Compared with `NC(=O)N1CCc2ccccc21`, `O=C(c1cccc(C(=O)N2CCc3ccccc32)n1)N1CCc2ccccc21` is lower in activation: -5.27% for the first, -32.2% for the second.

Compared with `Cc1ccc(C(=O)N2CCN(S(=O)(=O)N3CCOCC3)CC2)cc1`, `Cc1cc(=O)oc(C)c1C(=O)N1CCCCC1` is lower in activation: 0.65% for the first, -5.29% for the second.

First: Cc1cc(C)nc(Nc2cc([N+](=O)[O-])ccc2C)n1
Second: Cc1cc(C)nc(N2CCC(C(=O)Nc3ccc4c(c3)OCCO4)CC2)n1
The activation of the first is lower: -6.89% for the first, 2.98% for the second.

First: COc1ccccc1Oc1ccc(N/C=C2/CCCC2=O)cc1
Second: COc1ccc(-c2csc(Nc3ccc(O)cc3)n2)cc1
The activation of the first is lower: 17.2% for the first, 120% for the second.

Going from `CCOC(=O)c1c(/N=C/C2C(=O)CC(C)(C)CC2=O)sc(C)c1C` to `Cc1ccnc(N2CCCC(C(=O)Nc3cc(F)ccc3C)C2)n1` (stereo unspecified), the activation rises from 2.63% to 30.3%.

Compared with `COc1cccc(CN(C)CC(=O)NCc2ccccc2Cl)c1OC`, `CC(C)(C)NC(=O)CN(C(=O)c1ccc(Cl)nc1)c1cccc2ccccc12` is lower in activation: 7.69% for the first, -19.3% for the second.

First: O=C1C2C3C=CC(C3)C2C(=O)N1c1ccc(-c2nc3ccccc3c(=O)o2)cc1 (stereo unspecified)
Second: NS(=O)(=O)c1ccc(Nc2nc(-c3ccccc3)cs2)cc1
The activation of the first is lower: 3.88% for the first, 52.2% for the second.

First: CCC1(C(=O)c2ccccc2)C(c2cccc([N+](=O)[O-])c2)C1(C(=O)OC)C(=O)OC (stereo unspecified)
Second: c1cnc(Nc2nc(-c3ccc4ccccc4c3)cs2)nc1
The activation of the first is lower: -17.3% for the first, 29.6% for the second.

First: Oc1ccc(-c2csc(Nc3cccnc3)n2)cc1
Second: COc1ccc2nc(Nc3nc(-c4ccncc4)cs3)sc2c1
The activation of the first is lower: 17.7% for the first, 65.1% for the second.

`O=C(Nc1ccc(Cl)cn1)Nc1cccs1` showed an activation of 25.6%.

For `CCOc1ccc2nc(C(=O)N3CCCC(C)C3)sc2c1` (stereo unspecified), the activation was 158% (active).
In the case of `O=C(Nc1ccc(Cl)cn1)c1ccc2c(c1)OCCO2`, the activation is reported as 199% (active).
For `CN1CCN(c2ccc(NC(=O)c3ccc4c(c3)OCCO4)cc2Cl)CC1`, the activation was 144% (active).
For `c1ccc(-n2ncc3c(N4CCCC4)ncnc32)cc1`, the activation was 160% (active).
In the case of `COc1ccc(-n2ncc3c(N4CCc5ccccc54)ncnc32)cc1`, the activation is reported as 204% (active).
In the case of `C/C(=N\Nc1nc2ccccc2[nH]1)c1cccs1`, the activation is reported as 150% (active).
In the case of `C/C(=N\Nc1ncc(Cl)cc1Cl)c1cccs1`, the activation is reported as 154% (active).
For `Cc1cccc(-n2c(O)c(C=Nc3ccccc3N)c(=O)[nH]c2=O)c1`, the activation was 148% (active).
In the case of `CCOc1cccc(/C=C/c2ccc3ccccc3n2)c1OC(C)=O`, the activation is reported as 216% (active).
With `O=C(c1cnn2ccccc12)N1CCc2ccccc21` the activation was 145% (active).
In the case of `Cc1ccc(-n2cc3ccc([N+](=O)[O-])cc3n2)cc1`, the activation is reported as 179% (active).
With `COc1ccc(Nc2ncc(F)c(N3CCOCC3)n2)cc1` the activation was 153% (active).
In the case of `COc1ccc(NC(=S)N2N=CCC2c2ccccc2)cc1` (stereo unspecified), the activation is reported as 180% (active).
In the case of `Cc1ccc2cc3cc(C(=O)N4CCCCCC4)oc3nc2c1`, the activation is reported as 167% (active).
With `O=C(CSc1nc2ccccc2[nH]1)c1cccs1` the activation was 162% (active).
In the case of `O=C(Nc1ccc2c(c1)OCCO2)C1CCCN(c2ncccn2)C1` (stereo unspecified), the activation is reported as 159% (active).
With `Clc1ccc(Nc2nc(-c3cccs3)cs2)nc1` the activation was 135% (active).
In the case of `c1ccc(Nc2nc(-c3ccncc3)cs2)nc1`, the activation is reported as 158% (active).
For `COc1ccc(Nc2nc(-c3ccccc3)cs2)cc1`, the activation was 148% (active).
In the case of `COc1ccc(-c2csc(Nc3ccccn3)n2)cc1`, the activation is reported as 205% (active).
